Bioassay records: PubChem BioAssay, several laboratories
697 NFkB inh – lowers PMA/ionomycin-induced NF-kB signal in 697 B cells | 0.33% of 330,000 active | inhibition, % at 4 µM | 697 B-cell NF-kB luciferase reporter, 16 h; in the data active = inhibition above about 35%
Gli-Sufu block – antagonists of Gli-Sufu signaling. Sufu-KO-LIGHT fibroblasts, Gli luciferase reporter luminescence. inhibition, % at 5 µM. 0.74% of 340,000 active;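 active = inhibition above about 55%, limit read from the data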;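 also: 0% = DMSO-treated cells and 100% = wells with medium but no cells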
Beta cell apopt – beta cell apoptosis inhibition; INS-1E cytokine-induced death, ATP luminescence, 48 h; percent of positive-control rescue, neutral wells zero; protection from apoptosis, % (test concentration not listed); 0.8% of 300,000 active; AID 435005;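 active = Every replicate reaches about 75%, or at least half do and their mean reaches it too, limit read from the data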;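 also: 0% = cytokine-treated negative control wells and 100% = positive control rescue; higher means more ATP so stronger rescue from cytokine killing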
Jurkat NFkB inh – inhibitors of the PMA/ionomycin-induced NF-kB reporter in Jurkat cells | PMA/ionomycin-induced NF-kB luciferase reporter, luminescence | inhibition, % at 4 µM | 0.53% of 330,000 active; in the data active = inhibition above about 50%
Numbers without * were called inactive; . = no result given. This is a sample that favours compounds with a hit; in the whole collection about 1.8% have one here.

SMILES	697 NFkB inh	Gli-Sufu block	Beta cell apopt	Jurkat NFkB inh
NC(N)=N/N=C/c1ccc(OCc2ccccc2)cc1	-34	11	82*	28
CCOc1ccccc1N=C1SC(CC(=O)Nc2ccc(OC)cc2OC)C(=O)N1CCC1=CCCCC1 (configuration not stated)	-37	-3	76*	6
O=C(CN1CCCc2ccccc21)N/N=C/c1ccccc1O	-24	2	99*	21
C/C(=N\NC(=O)c1ccc(C)cc1)c1c(C)[nH]n(-c2ccccc2)c1=O	-20	6	91*	-14
COc1ccc(NC(=S)NC(=O)/C=C/c2cccs2)cc1	0	-13	-1	-5
Cc1ccc(Cl)cc1NC1=C/C(=N\S(=O)(=O)c2cccs2)c2ccccc2C1=O	-59	11	111*	41
COC(=O)c1c(C)oc2ccc(N(C(=O)c3ccncc3)S(=O)(=O)c3ccc4ccccc4c3)cc12	-29	9	105*	-5
O=[N+]([O-])c1ccc(Sc2cccc3cccnc23)c([N+](=O)[O-])c1	1	46	80*	39
COC(=O)c1cc(=O)n(CCc2ccccc2F)c(=Nc2ccc(F)c(Cl)c2)s1	4	6	76*	14
CC(=O)NN1C(=O)c2ccc3c4c(ccc(c24)C1=O)C(=O)N(NC(C)=O)C3=O	6	20	108*	15
Cc1nc(Nc2ccc3c(c2)OCCO3)c2oc3ccccc3c2n1	11	-9	5	-16
CCOC(=O)c1c(C)oc2c1C(=O)c1ccccc1C2=O	10	-4	84*	21
O=C(COC(=O)C1CCN(S(=O)(=O)c2ccc3c(c2)OCCO3)CC1)NC1CCS(=O)(=O)C1 (configuration not stated)	6	-18	-7	-2
CC(C)Oc1cccc(C(=O)C2CCCN(C(=O)c3ccsc3)C2)c1 (configuration not stated)	-4	2	-2	-10
COc1ccc(C(=O)N/N=C/c2ccccc2OC(=O)c2ccccc2)cc1	-106	-23	102*	-35
C/C(=N\OC(=O)NC(C)C)c1sc(-c2ccc(Cl)cc2)nc1C	-138	-48	6	-131
COc1cc2c(cc1OC)-c1c(OC)c(OC)cc3ccnc(c13)C2=O	-58	11	112*	22
O=C(Nc1cc(S(=O)(=O)Nc2ccc(Cl)cc2)ccc1N1CCCCC1)c1ccc(F)cc1	12	29	112*	7
O=C1c2ccccc2C(=O)c2c1cccc2N1CCCC1	.	3	-1	.
Cc1cc(Nc2nc3ccccc3nc2Cl)n(-c2ccc([N+](=O)[O-])cc2)n1	-9	35	77*	2
CCOC(=O)c1c(C)[nH]c(N=Nc2cccc(C)c2)c1C	-179	-104	5	-111
CCN(CC(=O)Nc1ccc2c(c1)OCCO2)C(=O)/C=C/c1cccc(OC)c1OC	-20	-19	-2	-52
C/C(=N\NC(=O)c1nnn(-c2nonc2N)c1-c1ccccc1)c1ccccc1O	-11	68*	90*	45
CC(=O)c1ccc(NC(=O)c2ccc(CNc3c(N4CCOCC4)c(=O)c3=O)cc2)cc1	12	-1	-2	-6
COc1ccc(CCNC(=O)c2cc(C(=O)c3cc(Cl)ccc3O)cn(CCc3ccc(OC)cc3)c2=O)cc1	-16	10	25	-24
SMILES	697 NFkB inh	Gli-Sufu block	Beta cell apopt	Jurkat NFkB inh
CCOc1cc(/C=N/NC(=O)c2cc(-c3cccc(OC)c3)nc3ccccc23)ccc1O	-19	7	99*	-14
CC1CCc2nc(NC(=O)c3ccc(S(=O)(=O)N4CCCc5ccccc54)cc3)sc2C1 (configuration not stated)	-24	2	18	2
Oc1ccc(Br)cc1-c1cc(-c2ccccc2)n[nH]1	5	13	21	-7
O=C(CCSc1nc(-c2ccc3c(c2)OCO3)cc(C(F)(F)F)n1)NCc1ccco1	-13	8	-3	-9
Cc1nnc2ccc(Oc3ccc(-c4ccccc4)cc3)nn12	-14	18	92*	11
O=C(N/N=C/c1ccccn1)c1ccc(NC(=O)c2ccccc2Cl)cc1	29	-12	.	10
Nc1ccc2oc(-c3ccc4nc[nH]c4c3)nc2c1	-158	-44	-5	-80
O=C(CSc1ccccc1)Nc1ccc(-c2nc3ccccc3[nH]2)cc1	-125	-58	15	-123
COc1ccc(NC(=O)Cc2ccccc2)cn1	23	1	1	4
Cc1cccc(-n2c(C)cc(/C=N/n3cnnc3)c2C)c1	-5	5	111*	10
C=CCn1c(SCC(=O)Nc2sc(C)c(C)c2C(=O)OCC)nnc1-c1sc(N)nc1C	-21	2	0	-7
